Bioassay records from PubChem BioAssay.
Shown are actives, neighbours in structure and some others; about 19% of the full set was active somewhere.
SW480 rereplic: A quantitative high throughput screen for small molecules that induce DNA re-replication in SW480 colon adenocarcinoma cells. AID 624297, 2012. 340,000 compounds, 1.8% hits. SW480 DNA re-replication, Hoechst DNA content imaging, 48 h. Potency, µM (doses to about 46.1 µM), for inactives: at the top dose re-replication activation, most hits filed as activators; note: potency is the fitted concentration of half-maximal effect; % of control where 0% means no effect; nearly all actives have a fitted effect of over 55% in size
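Readout is total intensity of Hoechst-stained nuclei, excited at 405 nm and collected at 500-530 nm. Compound treatment lasted 48 hr at 37 C in 5% CO2 before staining.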
TDP1 cell CPT: qHTS for Inhibitors of human tyrosyl-DNA phosphodiesterase 1 (TDP1): qHTS in cells in presence of CPT; AID 686979, 2013; 420,000 compounds, 12% hits; chicken DT40 Tdp1-/-;hTDP1 cells + 20 nM CPT, ATP luminescence, 48 h; Potency, µM (series often up to 46.2 µM), for the others: top-dose activity change, negative = growth inhibition, actives largely listed as inhibitors; note: potency is the fitted concentration of half-maximal effect; % is set by controls: 0 for no effect and ±100 for the full control effect; nearly all actives have a fitted effect of over 55% in size
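Chicken DT40 Tdp1-/- cells complemented with human TDP1, 400 cells/well, exposed to compounds plus 20 nM camptothecin for at least 48 h at 37 C; viability read as ATP content by CellTiter-Glo luminescence.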
Chronic BCR inh: qHTS Assay to Find Inhibitors of Chronic Active B-Cell Receptor Signaling; Potency, µM (highest dose often 46.1 µM), for inactives: at the highest dose activity change, negative = inhibition, actives largely listed as inhibitors; AID 493014, 2011; ABC-DLBCL IkBa-CBG/CBR reporter, luminescence ratio, 4 h; 340,000 compounds, 0.05% hits; active = well fitted inhibition curve with a large enough effect in the signal ratio, with a control signal flat, not every such curve was filed as active; inconclusive = small, poorly fitted or top-dose-only effect, or effect the other way, or a change in a side signal; the % refers to the signal ratio;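 note: potency is the fitted concentration of half-maximal effect; plate controls were basal doxycycline-induced cells for no effect and cells given 10 µM MG132 for full effect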
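Cell line TMD8 (human ABC DLBCL), stably expressing tet-inducible CBG68-IkBa fusion and CBR; IMDM/0.5% FBS; cpd up to 46 uM; dox induction, 4 h, 37C/5% CO2; dual luminescence; green/red ratio; MG132 control.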
MCF10A rereplic: A quantitative high throughput screen for small molecules that induce DNA re-replication in MCF 10a normal breast cells. 350,000 compounds, 2.9% hits. MCF 10A DNA re-replication, Hoechst nuclear intensity, 48 h. AID 624296, 2012. Potency, µM (titrated, usually from 46.1 µM), for the others: at the top dose activity, positive = re-replication, actives largely listed as activators; note: potency is the fitted concentration of half-maximal effect; % of control where 0% means no effect; nearly all actives have a fitted effect of over 50% in size
IL-1B inflam inh: qHTS for Inhibitors of Inflammasome Signaling: IL-1-beta AlphaLISA Primary Screen; THP-1 LPS/ATP IL-1B secretion, AlphaLISA, 16 h; hits give low values; activity change, % at 57.5 µM; 360,000 compounds, 4.7% hits; AID 743279, 2014; in the data active = activity change below about -50%; inconclusive = mostly about -30% to -49%; note: % is set by controls: 0 for no effect and ±100 for the full control effect
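THP-1 cells pretreated 1 hr with compounds (up to 57.5 uM final), then stimulated with LPS (250 ng/mL final) plus ATP (1.25 mM final); secreted IL-1B measured by AlphaLISA after 16 hr, decreased signal indicating inhibition.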
TDP1 cell noCPT: qHTS for Inhibitors of human tyrosyl-DNA phosphodiesterase 1 (TDP1): qHTS in cells in absence of CPT; Potency, µM (highest dose often 46.2 µM), without a hit: at the highest dose activity change, negative = growth inhibition, actives largely listed as inhibitors; 420,000 compounds, 15% hits; DT40 Tdp1-/- hTDP1 cells, no CPT, ATP luminescence, 48 h; note: potency is the fitted concentration of half-maximal effect; % is set by controls: 0 for no effect and ±100 for the full control effect; nearly all actives have a fitted effect of over 55% in size
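Luminescent ATP content (CellTiter-Glo) served as the growth readout. Knockout chicken DT40 cells expressing human TDP1 were exposed to compounds without camptothecin for a minimum 48 hr at 37 °C.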
Numbers without * were called inactive; ? = inconclusive; . = no result given; [ ] = another dose, or the depositor's remark. Unless noted, calls come from the whole dose curve; as a rule, active = well fitted curve in the direction sought with a large enough effect; inconclusive = small, poorly fitted or top-dose-only effect, or another doubt; inactive = no such curve, though single readings can be large; an effect the other way counts as inactive or inconclusive.

SMILES	SW480 rereplic	TDP1 cell CPT	Chronic BCR inh	MCF10A rereplic	IL-1B inflam inh	TDP1 cell noCPT
CC(C)(C)NC(=O)CON=C1c2ccccc2-c2ccccc21	4%	23µM*	-1%	?	?	23µM*
COCC1CCN(C(=O)c2ccc3oc(CCc4ccccc4)nc3c2)C1 (configuration not stated)	.	?	.	.	23	?
Cc1ccc(SCc2nc3ccccc3n2CC(=O)Nc2ccc(Cl)cc2)cc1	16%	21µM*	13%	?	-2	?
COc1ccc(OC)c(CN2CCN(C(=O)c3cccc(S(=O)(=O)N(C)c4ccccc4)c3)CC2)c1	.	18µM*	.	.	-19	13µM*
Cc1cc(C)c(OCCCn2ccnc2)c(C)c1	-22%	-17%	-2%	15%	0	1%
O=c1[nH]c(CN(CCO)CCO)nc2c1C1(CCCCC1)Cc1ccccc1-2	-1%	?	5%	-5%	?	0%
CO[C@H]1[C@H](NC(=O)c2ccncc2)c2ccccc2C12CCN(C(=O)c1ccoc1)CC2	.	17%[9.04 µM]	.	.	.	4%
Cc1ccc(NC(=O)C2=CC(c3ccc4c(c3)OCO4)=NS(=O)(=O)N2C)cc1	.	1%	.	.	.	-20%
CCOc1ccc(C(c2c(O)cc(C)n(CCOC)c2=O)N2CCN(c3ccccc3)CC2)cc1 (configuration not stated)	.	1%	.	.	.	-9%
CC(C)(C)c1nn(-c2ccccc2)c2[nH]c(=O)c(CNc3ccc4c(c3)OCCO4)cc12	0%	-30%	3%	?	28	-20%
COc1cc(C(=O)NCCOc2ccccc2)cc(OC)c1OC	0%	27%	1%	2%	-15	-8%
Cc1ccc(OCC(=O)N(C)CC(=O)Nc2cccc(F)c2)cc1	-4%	6%	1%	0%	0	-3%
CCCCN1C(=O)C(C(=O)OCC)CC2=C1CCCC2=O (configuration not stated)	-2%[9.22 µM]	-2%	.	-10%	18	-7%
COc1ccc2c(c1OC)C(Cc1ccccc1)N1CCc3cc4c(cc3C1C2)OCO4 (configuration not stated)	.	6µM*	.	.	.	12µM*
N=c1n(Cc2ccccc2)c2ccccc2n1Cc1ccccc1	23µM*	18µM*	?	?	.	21µM*
CCC(C)CCN1CCN=C1Nc1ccccc1 (configuration not stated)	-17%	0%	-3%	-16%	-8	-4%
Cc1ccc(OC(C)C(=O)Nc2nonc2-c2ccc(Br)cc2)cc1C (configuration not stated)	.	?	.	.	.	18µM*
Cc1ccc(C(=O)N(CC(=O)Nc2ccc(Cl)c(Cl)c2)Cc2ccco2)cc1	12%	-4%	3%	13%	-1	-7%
COc1cc(NC(=O)Cn2c(=O)ccc3cc(S(=O)(=O)N4CCCC4)ccc32)cc(OC)c1	.	?	.	.	.	15µM*
c1ccc(COc2cccc(-c3cc4nc(NCCN5CCOCC5)ccn4n3)c2)cc1	.	26µM*	.	.	-19	13µM*
O=C(NC1C2CC3CC(C2)CC1C3)C1CCCCC1 (configuration not stated)	5%	3%	1%	1%	25	-12%
CCN(CC)CCOC(=O)c1ccc(N/C=C(/C#N)c2nc(-c3cc4ccccc4oc3=O)cs2)cc1	?	1.2µM*	-1%	?	128	2.3µM*
Cc1cc(CN2CCCC(C(=O)Nc3ccc(-c4nc5ccccc5[nH]4)cc3)C2)n[nH]1 (configuration not stated)	?	18µM*	?	-3%	-16	?
CCOc1ccccc1NC(=O)Cn1c(=O)n(Cc2ccccc2)c(=O)c2cccnc21	.	-3%	.	.	.	-1%
COc1ccc([N+](=O)[O-])cc1N(CC(=O)Nc1ccccc1C(=O)NC(C)C)S(C)(=O)=O	2%	-20%	1%	-6%	35	-22%
SMILES	SW480 rereplic	TDP1 cell CPT	Chronic BCR inh	MCF10A rereplic	IL-1B inflam inh	TDP1 cell noCPT
O=C(NC(CO)Cc1ccc([N+](=O)[O-])cc1)C(Cl)Cl (configuration not stated)	14%	16µM*	5%	-12%	14	9.2µM*
CCC(=O)O[C@]1(C(=O)CCl)[C@@H](C)C[C@H]2[C@@H]3C[C@H](F)C4=CC(=O)C=C[C@]4(C)[C@@]3(F)[C@@H](O)C[C@@]21C	.	?	.	.	.	19µM*
CCOC(=O)c1c(C)[nH]c(C)c1S(=O)(=O)N1CCC(C(=O)Nc2ccc(F)cc2F)CC1	.	-3%	.	.	.	1%
O=C1CCCC(O)=C1C=Nc1ccc(O)cc1	2%	?	-2%	2%	-4	26µM*
O=C(CCC(=O)N1CCN(c2ccccc2F)CC1)N1CCN(c2ccc(F)cc2)CC1	-16%[9.22 µM]	?	-5%	-6%	9	16µM*
S=C(NCCc1ccccc1)Nc1ccccn1	-8%	6.5µM*	?	2%	0	18µM*
S=C(NCC1CCCCC1)Nc1ccc(Oc2ccccc2)cc1	0%	?	?	18µM*	-77*	?
N#Cc1c(N)n(CCOC(=O)c2cccc(Br)c2)c2nc3ccccc3nc12	?	-9%	.	?	14	?
